Results filed as inconclusive are left out. The source made the active and inactive calls. Rule for the calls, unless noted: active = hit-call score of the fitted dose curve at least 0.9, where 1 is the maximum; inconclusive = response in the unintended direction; inactive = score below 0.9.
These compounds were tested against human Retinoid X Receptor beta (RXRb), RXRB (gene 6257) (UniProt P28702) (assay: ATG_RXRb_TRANS: Attagene TRANS-FACTORIAL HepG2 Assay for human Retinoid X Receptor beta (RXRb) (AID 2283013)). Conditions: not given.
Procedure, shortened: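 Read-out: reporter mRNA induction via RT-PCR plus capillary electrophoresis fluorescence, analysed as signal increase relative to DMSO. Cells were human HepG2, transiently transfected with GAL4-UAS reporter constructs and chimeric receptor-Gal4 fusions, dosed for 24 h.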

Chain of human Retinoid X Receptor beta (RXRb), RXRB (gene 6257) (P28702 whole entry, looked up, the tested form may be a part): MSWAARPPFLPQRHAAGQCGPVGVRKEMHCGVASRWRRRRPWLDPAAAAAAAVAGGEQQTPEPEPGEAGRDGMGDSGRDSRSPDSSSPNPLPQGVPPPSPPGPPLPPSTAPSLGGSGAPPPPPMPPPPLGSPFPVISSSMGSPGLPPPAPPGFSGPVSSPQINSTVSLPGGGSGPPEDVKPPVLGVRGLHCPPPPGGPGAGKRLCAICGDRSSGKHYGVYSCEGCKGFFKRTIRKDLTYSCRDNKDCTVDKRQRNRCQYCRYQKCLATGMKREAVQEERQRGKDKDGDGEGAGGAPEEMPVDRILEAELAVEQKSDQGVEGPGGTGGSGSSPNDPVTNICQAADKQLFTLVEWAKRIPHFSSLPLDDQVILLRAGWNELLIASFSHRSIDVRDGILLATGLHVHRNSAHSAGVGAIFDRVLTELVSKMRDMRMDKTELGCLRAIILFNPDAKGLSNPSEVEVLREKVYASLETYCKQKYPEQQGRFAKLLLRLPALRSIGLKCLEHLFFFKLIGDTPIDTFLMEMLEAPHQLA

SMILES | AC50 | outcome
CCCCCCCCCCCC#N | 44.5 µM (active) | –
O=C(NC(=O)c1c(F)cccc1F)Nc1ccc(Oc2ccc(C(F)(F)F)cc2Cl)cc1F | – | inactive
CC1CCCC1.[C-]#[O+].[C-]#[O+].[C-]#[O+].[Mn] | – | inactive
CC(=O)C=Cc1ccccc1 | – | inactive
CCC(=O)c1ccc(Cl)cc1 | – | inactive
Nc1ccccc1C(=O)Oc1ccc2ccccc2c1 | – | inactive
C=CC(=O)OC | – | inactive
O=[N+]([O-])C=Cc1ccccc1 | – | inactive
Nc1ccc(Cl)c(Cl)c1 | – | inactive
O=C(O)CCl | – | inactive
Nc1cc(Cl)cc(Cl)c1 | – | inactive
Cc1ccc(C)c2ccccc12 | 83.3 µM (active) | –
CC(=O)c1cc2c(cc1C)C(C)(C)C(C)CC2(C)C (centres undefined) | 5.85 µM (active) | –
Nc1ccc(-c2ccc(N)c(N)c2)cc1N | – | inactive
c1cc(OCC2CO2)ccc1Cc1ccc(OCC2CO2)cc1 (centres undefined) | – | inactive
C=CC(=O)OCCCCOC(=O)C=C | – | inactive
CC(C)[C@@H](C(=O)O[C@@H](C#N)c1cccc(Oc2ccccc2)c1)c1ccc(Cl)cc1 | – | inactive
O=[N+]([O-])c1cc([N+](=O)[O-])c2ccccc2c1 | – | inactive
CCCCCCCCCCCCCCCC[N+](C)(C)C | – | inactive

Each compound was assayed against human Thyroid Receptor alpha (THRa1), THRA (gene 7067) (UniProt P10827) (assay: ATG_THRa1_TRANS: Attagene TRANS-FACTORIAL HepG2 Assay for human Thyroid Receptor alpha (THRa1) (AID 2283014)). Conditions: not given.
Procedure, shortened: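 HepG2 cells transiently transfected with multiplexed GAL4-UAS reporter units for exogenous chimeric THRa1-Gal4; reporter mRNA measured 24 h after dosing by RT-PCR, 6-FAM labelling, HpaI digestion and capillary electrophoresis. Gain-of-signal fitted versus DMSO baseline.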

Chain of human Thyroid Receptor alpha (THRa1), THRA (gene 7067) (P10827 whole entry, looked up, the tested form may be a part): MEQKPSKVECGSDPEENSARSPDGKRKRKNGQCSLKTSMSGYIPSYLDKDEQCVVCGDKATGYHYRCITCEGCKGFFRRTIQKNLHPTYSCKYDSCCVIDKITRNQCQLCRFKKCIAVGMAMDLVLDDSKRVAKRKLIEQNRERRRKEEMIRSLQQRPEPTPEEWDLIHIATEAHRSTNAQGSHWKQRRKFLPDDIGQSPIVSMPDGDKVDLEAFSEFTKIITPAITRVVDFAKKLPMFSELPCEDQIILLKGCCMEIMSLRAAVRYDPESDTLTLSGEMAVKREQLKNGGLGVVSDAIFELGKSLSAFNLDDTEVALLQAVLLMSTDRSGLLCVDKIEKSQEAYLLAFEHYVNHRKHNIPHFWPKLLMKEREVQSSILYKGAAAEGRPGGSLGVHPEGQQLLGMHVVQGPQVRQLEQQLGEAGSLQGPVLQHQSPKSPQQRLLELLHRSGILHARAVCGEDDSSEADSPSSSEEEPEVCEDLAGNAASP

SMILES | outcome
CC1CCCC1.[C-]#[O+].[C-]#[O+].[C-]#[O+].[Mn] | inactive
CN1C[C@H](C(=O)N[C@]2(C)O[C@@]3(O)[C@@H]4CCCN4C(=O)[C@H](Cc4ccccc4)N3C2=O)C=C2c3cccc4[nH]cc(c34)C[C@H]21 | inactive
O=C(O)CCl | inactive
CC(O)CN(CC(C)O)CC(C)O (centres undefined) | inactive
Nc1cc(Cl)cc(Cl)c1 | inactive
Cc1ccc(C)c2ccccc12 | inactive
COC(=O)COc1ccc(Cl)cc1Cl | inactive
CC(=O)c1cc2c(cc1C)C(C)(C)C(C)CC2(C)C (centres undefined) | inactive
[Cl][Sb]([Cl])[Cl] | inactive
C=CC(=O)OCCO | inactive

These compounds were tested on E-selectin (Homo sapiens) (UniProt P16581) (assay: BSK_3C_Eselectin: BioMAP Diversity Plus: 3C Assay for Eselectin Biomarker Activity (AID 2283015; active = hit-call score of the fitted dose curve at least 0.9, where 1 is the maximum; inactive = score below 0.9;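 for outcome: cell surface E-selectin protein quantified by ELISA 24 h after dosing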)). Conditions: primary human endothelial cells (HUVEC); actives raise or lower the signal.
Procedure, shortened: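 Primary human umbilical vein endothelial cells (3C system) were dosed with chemical and cell-surface E-selectin measured by ELISA 24 h later. Bidirectional curve fitting used DMSO as negative control and baseline.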

Chain of E-selectin (Homo sapiens) (P16581 whole entry, looked up): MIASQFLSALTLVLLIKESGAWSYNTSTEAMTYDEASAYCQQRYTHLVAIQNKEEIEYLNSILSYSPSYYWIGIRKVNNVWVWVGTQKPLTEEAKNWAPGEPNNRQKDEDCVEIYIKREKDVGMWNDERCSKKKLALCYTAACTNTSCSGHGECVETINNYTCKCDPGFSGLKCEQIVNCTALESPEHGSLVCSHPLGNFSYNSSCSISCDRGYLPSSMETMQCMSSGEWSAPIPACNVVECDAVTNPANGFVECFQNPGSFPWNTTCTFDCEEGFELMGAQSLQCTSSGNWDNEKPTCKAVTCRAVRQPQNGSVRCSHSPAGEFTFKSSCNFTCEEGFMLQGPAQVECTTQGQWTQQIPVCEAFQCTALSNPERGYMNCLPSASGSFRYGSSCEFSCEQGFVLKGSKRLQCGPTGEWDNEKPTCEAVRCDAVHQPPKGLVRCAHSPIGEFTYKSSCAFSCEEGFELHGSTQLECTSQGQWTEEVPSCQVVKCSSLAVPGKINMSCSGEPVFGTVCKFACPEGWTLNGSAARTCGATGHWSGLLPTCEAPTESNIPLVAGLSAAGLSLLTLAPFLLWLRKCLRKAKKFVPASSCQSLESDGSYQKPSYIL

SMILES | AC50 | outcome
CCCCCCCCCCCC#N | 30.2 µM (active) | –
CC(C)CCCCCCCOC(=O)c1ccccc1C(=O)OCCCCCCCC(C)C | – | inactive
O=[N+]([O-])C=Cc1ccccc1 | 6.94 µM (active) | –
O=[N+]([O-])c1ccc(Cl)cc1 | – | inactive
Nc1ccc(-c2ccc(N)c(N)c2)cc1N | 8.29 µM (active) | –
